Measurements taken from PubChem BioAssay AID1159580 (chemical genetic matrix, 2015).
About 2,000 (36%) of roughly 5,500 compounds were called active. About 18% were inconclusive and are not listed. Rule as the data show it: active = normalized growth mostly below about 0.91 (no sharp cut-off); inconclusive = no clear call, values can overlap the other calls; inactive = mostly above about 0.92. This is one part of the list.

Assay: chemical genetic growth profiling, strain panel (AID 1159580);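 also: tested at 20 µM; growth read once vehicle control cultures reached saturation at 30 °C; 1 = growth at the plate median or of vehicle wells; lower values mean less growth of the strain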
Conditions: S. cerevisiae deletion strains, growth OD
[1] = locus YDR150W, strain NUM1, stronger effect = lower value
[2] = locus YMR263W, strain SAP30, stronger effect = lower value
[3] = locus YMR307W, strain GAS1, stronger effect = lower value

Measured: normalized growth

O=c1cc(O)cc(/C=C/c2ccc(O)c(O)c2)o1
inactive: locus YAL013W, strain DEP1, stronger effect = lower value 0.981 | locus YAL040C, strain CLN3, stronger effect = lower value 0.986 | locus YCL061C, strain MRC1 (second series), stronger effect = lower value 0.988 | [1] 0.978 | locus YDR363W, strain ESC2, stronger effect = lower value 0.995 | locus YER002W, strain NOP16, stronger effect = lower value 0.999 | locus YGR078C, strain PAC10, stronger effect = lower value 0.985 | locus YGR229C, strain SMI1, stronger effect = lower value 0.966 | locus YJR075W, strain HOC1, stronger effect = lower value 0.988 | [2] 1 | [3] 1.01 | locus YNL175C, strain NOP13, stronger effect = lower value 0.988 | locus YNL197C, strain WHI3, stronger effect = lower value 0.986 | locus YNL224C, strain SQS1, stronger effect = lower value 1.02 | locus YOR083W, strain WHI5 (second series), stronger effect = lower value 0.975 | locus YPL055C, strain LGE1, stronger effect = lower value 0.978

COc1cc(O)cc(/C=C/c2ccccc2)c1
inactive: locus YBR229C, strain ROT2, stronger effect = lower value 0.97 | [1] 0.954 | locus YDR388W, stronger effect = lower value 0.966 | locus YER167W, strain BCK2, stronger effect = lower value 0.94 | locus YHR094C, strain hxt1, stronger effect = lower value 0.946 | locus YIL073C, strain SPO22, stronger effect = lower value 0.809 | locus YIL125W, strain kgd1, stronger effect = lower value 0.94 | locus YJL134W, strain LCB3, stronger effect = lower value 0.976 | locus YJL168C, strain set2, stronger effect = lower value 0.954 | locus YKL068W, stronger effect = lower value 0.954 | locus YLR102C, strain apc9, stronger effect = lower value 0.942 | locus YLR268W, strain sec22, stronger effect = lower value 0.909 | locus YLR371W, strain rom2, stronger effect = lower value 0.949 | locus YML016C, strain PPZ1, stronger effect = lower value 0.924 | locus YMR078C, strain ctf18, stronger effect = lower value 0.938 | locus YOL012C, strain htz1 1.06 | locus YOR316C, strain cot1, stronger effect = lower value 0.949 | locus YPR141C, strain kar3, stronger effect = lower value 0.95
active: locus YBR021W, strain FUR4, stronger effect = lower value 0.833 | locus YCL029C, strain bik1, stronger effect = lower value 0.9 | locus YDL035C, strain GPR1, stronger effect = lower value 0.665 | locus YDL074C, strain BRE1, stronger effect = lower value 0.61 | locus YDL101C, strain DUN1, stronger effect = lower value 0.835 | locus YDL134C, strain PPH21, stronger effect = lower value 0.697 | locus YDL185W, strain tfp1, stronger effect = lower value 0.881 | locus YDL192W, strain arf1, stronger effect = lower value 0.692 | locus YDR101C, strain arx1, stronger effect = lower value 0.858 | locus YDR162C, strain NBP2, stronger effect = lower value 0.618 | locus YDR318W, strain mcm21, stronger effect = lower value 0.805 | locus YDR502C, strain sam2, stronger effect = lower value 0.748 | locus YEL061C, strain CIN8, stronger effect = lower value 0.856 | locus YER110C, stronger effect = lower value 0.866 | locus YER155C, strain BEM2, stronger effect = lower value 0.753 | locus YGL078C, strain dbp3, stronger effect = lower value 0.765 | locus YGL086W, strain mad1, stronger effect = lower value 0.803 | locus YGL248W, strain PDE1, stronger effect = lower value 0.748 | locus YGR135W, strain pre9, stronger effect = lower value 0.713 | locus YGR252W, strain gcn5, stronger effect = lower value 0.519 | locus YHR030C, strain SLT2, stronger effect = lower value 0.795 | locus YHR079C, strain IRE1 (second series), stronger effect = lower value 0.89 | locus YHR129C, strain ARP1, stronger effect = lower value 0.768 | locus YHR200W, strain rpn10, stronger effect = lower value 0.907 | locus YIL066C, strain RNR3, stronger effect = lower value 0.859 | locus YIR030C, strain dcg1, stronger effect = lower value 0.907 | locus YJL095W, strain BCK1, stronger effect = lower value 0.46 | locus YJL187C, strain SWE1 (second series), stronger effect = lower value 0.721 | locus YJR043C, strain POL32, stronger effect = lower value 0.85 | locus YKL009W, strain mrt4, stronger effect = lower value 0.742 | locus YKL085W, strain MDH1 (second series), stronger effect = lower value 0.913 | locus YKL085W, strain MDH1, stronger effect = lower value 0.913 | locus YKL190W, strain CNB1, stronger effect = lower value 0.839 | locus YKR001C, strain vps1, stronger effect = lower value 0.425 | locus YLR039C, strain RIC1, stronger effect = lower value 0.507 | locus YLR058C, strain SHM2, stronger effect = lower value 0.784 | locus YLR262C, strain YPT6, stronger effect = lower value 0.381 | locus YLR330W, strain CHS5, stronger effect = lower value 0.715 | locus YLR342W, strain FKS1 (second series), stronger effect = lower value 0.601 | locus YLR418C, strain cdc73, stronger effect = lower value 0.456 | locus YML032C, strain rad52, stronger effect = lower value 0.795 | locus YML124C, strain tub3, stronger effect = lower value 0.914 | locus YMR223W, strain ubp8, stronger effect = lower value 0.805 | [2] 0.768 | [3] 0.59 | locus YNL067W, strain RPL9B, stronger effect = lower value 0.721 | locus YNL233W, strain BNI4, stronger effect = lower value 0.67 | locus YNL250W, strain rad50, stronger effect = lower value 0.887 | locus YNL271C, strain bni1, stronger effect = lower value 0.855 | locus YNL298W, strain CLA4, stronger effect = lower value 0.802 | locus YNL307C, strain MCK1, stronger effect = lower value 0.513 | locus YNR052C, strain pop2, stronger effect = lower value 0.855 | locus YOL147C, strain pex11, stronger effect = lower value 0.824 | locus YOR061W, strain CKA2, stronger effect = lower value 0.885 | locus YOR069W, strain VPS5, stronger effect = lower value 0.807 | locus YOR136W, strain idh2, stronger effect = lower value 0.899 | locus YOR144C, strain elg1, stronger effect = lower value 0.918 | locus YOR184W, strain ser1, stronger effect = lower value 0.666 | locus YPR119W, strain clb2, stronger effect = lower value 0.924 | locus YPR163C, strain tif3, stronger effect = lower value 0.682 | locus YPR167C, strain met16, stronger effect = lower value 0.809 | strain wtn01, stronger effect = lower value 0.789
